Consider 13 molecules from PubChem BioAssay (NCI).

Structures are written as SMILES. Compounds without any hit were thinned out: in the full panel of roughly 83,000, 20% have a hit.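 Activity criterion: percent growth below 10, measured after cells in 96-well plates were exposed to a single compound concentration for 48 hours.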 Activity calls are given as the source filed them.

The experiment concerns MDA-MB-468 breast. As to the kind of experiment: NCI-60 one-dose screen, 48 h (100 = growth as untreated, 0 = no growth, -100 = all killed). Conditions: 10 µM unless noted.
`OCCN(CCO)c1ccc2ccccc2c1`: the growth was 107% (inactive). The figure for `CCOC(=O)c1c(NC(=O)C2CCCCC2C(=O)O)sc2c1CCCC2` (stereo not drawn) is 103% (inactive).

With `NC(=O)c1cc(I)ccc1NC(=O)/C=C/c1ccccc1`, the growth was 51.9% (inactive). The figure for `CCN(CC)CCn1c2ccc(O)cc2c2sc3cc(OC)ccc3c(=O)c21` is 33.8% (inactive); for `COc1ccc(C(=O)CSc2nc(-c3cc(OC)ccc3OC)cc(-c3ccc(OC)cc3)c2C#N)cc1` it is 105% (inactive). Regarding `N#CC1=C(N)Oc2c(sc3c(Br)cccc23)C1c1ccccn1` (stereo not drawn), the growth was 25.6% (inactive). The result for `Cc1ccc(S(=O)(=O)Nc2ccc(-c3cc(-c4cccc(F)c4)c(C#N)c(N)n3)cc2)cc1` reads -14.9% (active); that for `Nc1nc(-c2cnccn2)nn1-c1nc2ccccc2s1`, 102% (inactive). The figure for `C=C(C)[C@@H]1CC[C@]2(C(=O)N3CCN(C)CC3)CC[C@]3(C)[C@H](CC[C@@H]4[C@@]5(C)CC[C@H](O)C(C)(C)[C@@H]5CC[C@]43C)[C@@H]12` is -67.3% (active); for `COc1ccc(C(=O)C2C(C#N)C(C#N)C3C=Cc4ccccc4N32)cc1` (stereo not drawn) it is 16.5% (inactive); for `CC(C)C[C@H](NC(=O)[C@@H](Cc1ccccc1)n1ccc(Nc2ccccc2)cc1=O)B(O)O` it is -19.8% (active). For the molecule `COc1cnc2c(c1)C(=O)c1c-2n(CCCNCC2CC2)c(=O)c2cc(F)ccc12`, the growth was -38.4% (active). In the case of `CC(C)C[C@H]1C(=O)O[C@H](C(C)C)C(=O)N(C)[C@@H](C(C)C)C(=O)O[C@H](C(C)C)C(=O)N(C)[C@@H](C(C)C)C(=O)O[C@H](C(C)C)C(=O)N1C`, the growth is -7.13% (active).
